# From the OligoGym collection
# Target: SRSF6
# Experiment: pooled miR-30 sensor sort-seq; sequence = guide strand
# Conditions: shRNA
# Note: reference of the scale not given here.
row,Sequence,sensor-assay potency score (higher = more potent)
1,TTAGATTTGCTCTTTGATCTAG,0.289
2,TAGATTTGCTCTTTGATCTAGA,0.174
3,TTTGAGGTCTACTTCGAGGAGG,-0.608
4,TTGAGCGAGATCTAGAACGGGA,0.0866
5,ATTTTTGAGGTCTACTTCGAGG,-1.54
6,TACTTCGTGACCGTCTTCTAGA,-0.126
7,TTGAAGTAGCTCTTTTTGGTGG,-0.375
8,TTGATCTTGACTTTGAGCGAGA,-0.415
9,TAGATCTGCTTCGAGAATGTGA,-0.00685
10,TTGATCGAGAACGTGATCGACC,-0.727
11,TTGACTTTGAGCGAGATCTAGA,-0.299
12,TTGATCTAGATTTCCTGCCTTT,0.199

# Target: SRSF7
# Experiment: as above
# Conditions: shRNA
row,Sequence,sensor-assay potency score (higher = more potent)
1,TTTCTAACTCTCCTTTGCCAGC,-1.58
2,TTCTGAGTGAAGCTGATCTTGA,-0.735
3,TTGATCGTCGAGGAGATGCTGA,-0.317
4,TAGATCTTGATCGTCGAGGAGA,-0.545
5,TTTCTCGCAATCCATACAGTTC,-1
6,TGCATCTCTAGGATCTTCGAAT,-1.39
7,TTGATCTTGACCTCGACGGGGA,0.107
8,TTACCAACATACACCTTGGTTT,-0.665
9,TATCAAAACGTGATCTCCGAGG,-0.606
10,TAGATCTTCTGAGTGAAGCTGA,0.474
11,TAAAGGACCATAATAACTGAAA,-1.16
12,TAGACCTGGATCTTGATCTTGA,-0.00181

# Target: SS18
# Experiment: as above
# Conditions: shRNA
row,Sequence,sensor-assay potency score (higher = more potent)
1,ATTGTCATCCAACATCTTCTGA,-0.704
2,TTGGTTAACTTGACCCATCATT,-0.57
3,TTGTGTGCAACATCTGCTGATA,-0.703
4,TATTGTATTGCTGAGAAGGAGG,-1.18
5,TTTCAGTCTGTAACAGTCCATT,-0.917
6,TAGAATCTGCTATTGTAGCAAG,-0.645
7,TTGTCATCTGATTCTGTACTGG,-0.29
8,TTATACACTGAATAAGATGGTT,-0.124
9,TTGTCATCCAACATCTTCTGAA,-0.31
10,TTTGTGTGCAACATCTGCTGAT,0.199
11,TTTATCTTTATAGCACACCATT,-1.15
12,TATTGTAGCAAGGTATACCAAG,-0.903
